RECQ1 inh-1: blocks DNA unwinding by human RECQ1; 0.54% of 240,000 active; AID 2549; Potency, µM (series often up to 57.3 µM), for inactives: top-dose activity, negative = inhibition, hits mostly inhibitors; P46063; RECQ1 DNA unwinding, red fluorescence kinetic read;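 further: plate controls were vehicle for no effect and no enzyme for full effect; nearly all actives have a fitted effect of over 30% in size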
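RECQ1T1 50 nM; forked duplex (20 bp + 30-nt ss tails) 200 nM, ATP 2 mM final; pH 8.0, 2 mM MgCl2, 2.5 ug/ml poly(dI-dC); 15 min compound preincubation; discontinuous kinetic read over 2 h at RT.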
APE1 inh-1: inhibitors of human APE1 endonuclease | P27695 | recombinant APE1, TAMRA/BHQ-2 abasic DNA cleavage fluorescence | Potency, µM (series often up to 65.8 µM), without a hit: at the highest dose activity change, negative = inhibition, hits mostly inhibitors | 0.35% of 350,000 active;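 further: plate controls were vehicle for no effect and reference inhibitor for full effect; nearly all actives have a fitted effect of over 55% in size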
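Compound pre-exposure to 0.75 nM APE1, 15 min at ambient temperature. Reaction initiated with 50 nM TAMRA/BHQ-2 THF substrate, read immediately in kinetic mode, 525 nm excitation, 598 nm emission.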
JMJD2E inh: blocks human JMJD2E demethylase activity. JMJD2E catalytic domain, FDH-coupled NADH fluorescence (FDH is formaldehyde dehydrogenase). Potency, µM (highest dose often 57.1 µM), for inactives: top-dose activity change, negative = inhibition, hits mostly inhibitors. 1.6% of 230,000 active. AID 2147; active means well fitted inhibition curve with a large enough effect, not every such curve was filed as active; inconclusive means small, poorly fitted or top-dose-only effect, or another doubt; inactive means no such curve, though single readings can be large or run the other way;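 further: 0% = wells with enzyme and -100% = buffer wells without enzyme; nearly all actives have a fitted effect of over 50% in size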
BLM inh-1: inhibitors of human Bloom syndrome helicase BLM; Potency, µM (series often up to 56.1 µM), inactives show at the top dose activity change, negative = inhibition, most hits filed as inhibitors; 0.2% of 350,000 active; P54132; recombinant BLM DNA unwinding, fluorescence dequenching; AID 2528;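 further: plate controls were vehicle for no effect and no enzyme for full effect; nearly all actives have a fitted effect of over 35% in size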
L3MBTL1 block: blocks human L3MBTL1. 0.66% of 230,000 active. AlphaScreen L3MBTL1–H3K9me1 peptide binding. Q9Y468. Potency, µM (series often up to 57.1 µM), inactives show top-dose activity, negative = inhibition, usual class: inhibitors; further: nearly all actives have a fitted effect of over 60% in size
Target sequence (Q9Y468 whole entry, looked up): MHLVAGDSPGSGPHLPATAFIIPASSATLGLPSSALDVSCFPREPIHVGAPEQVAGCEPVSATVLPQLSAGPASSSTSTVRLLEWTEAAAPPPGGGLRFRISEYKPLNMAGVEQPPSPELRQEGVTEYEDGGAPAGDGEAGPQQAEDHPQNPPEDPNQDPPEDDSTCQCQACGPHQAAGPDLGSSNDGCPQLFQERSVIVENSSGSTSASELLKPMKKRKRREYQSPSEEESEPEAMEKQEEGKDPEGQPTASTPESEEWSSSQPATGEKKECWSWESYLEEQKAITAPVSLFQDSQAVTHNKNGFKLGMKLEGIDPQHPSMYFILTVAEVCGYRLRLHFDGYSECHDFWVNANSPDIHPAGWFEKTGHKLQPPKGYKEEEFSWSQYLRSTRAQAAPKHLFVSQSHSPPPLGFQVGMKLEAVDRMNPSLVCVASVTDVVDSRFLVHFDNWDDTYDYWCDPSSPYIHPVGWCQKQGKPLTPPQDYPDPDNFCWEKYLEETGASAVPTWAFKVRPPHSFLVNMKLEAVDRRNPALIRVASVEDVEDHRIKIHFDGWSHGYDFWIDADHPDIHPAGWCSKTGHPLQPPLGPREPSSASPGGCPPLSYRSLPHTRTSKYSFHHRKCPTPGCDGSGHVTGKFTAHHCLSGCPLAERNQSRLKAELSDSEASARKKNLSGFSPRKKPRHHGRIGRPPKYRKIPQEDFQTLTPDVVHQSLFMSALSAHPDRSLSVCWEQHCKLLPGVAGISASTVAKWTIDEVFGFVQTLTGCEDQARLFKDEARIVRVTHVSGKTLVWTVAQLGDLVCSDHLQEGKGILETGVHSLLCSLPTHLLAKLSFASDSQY
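First, the protein-peptide complex forms for 30 min at room temperature (L3MBTL1 50 nM, biotinylated H3K9me1 peptide 75 nM). Next, compounds are pin-transferred and incubated 30 min. Finally, AlphaScreen beads are added and read after 30 min.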
DNA dye displace: counter-screen for APE1 inhibitors: DNA dye displacement | 7% of 480 active | Potency, µM (top dose mostly 28.5 µM), without a hit: top-dose activity change, negative = inhibition, actives largely listed as inhibitors | DNA fluorescent dye displacement counterscreen, fluorescence | shares compounds with APE1 inh-1;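 further: loss of thiazole orange fluorescence as the dye is displaced from duplex DNA; 0% = ThO with dsDNA and no compound and -100% = ThO without dsDNA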
EndoIV counter: Endo IV (E. coli) inhibition counter-screen; shares compounds with APE1 inh-1; E. coli Endo IV, fluorogenic AP-site DNA cleavage; Potency, µM (titrated, usually from 27.1 µM), inactives show at the top dose activity change, negative = inhibition, actives largely listed as inhibitors; 4% of 560 active; AID 2565;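 further: plate controls were uninhibited enzyme wells for no effect and no enzyme buffer wells for full effect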
APE1 inh-2: APE1 (human) endonuclease inhibition, confirmation. shares compounds with APE1 inh-1. purified APE1, fluorogenic abasic-site DNA cleavage. Potency, µM (highest dose often 57.1 µM), inactives show top-dose activity change, negative = inhibition, usual class: inhibitors. 44% of 750 active. AID 2572; further: nearly all actives have a fitted effect of over 30% in size
APE1 FP inh: displaces DNA from human APE1 in FP assay | shares compounds with APE1 inh-1 | APE1 binding to TAMRA-labelled double-stranded DNA, fluorescence polarization displacement | Potency, µM (titrated, usually from 28.5 µM), without a hit: at the highest dose activity, negative = inhibition, usual class: inhibitors | 7% of 480 active | AID 2573
BLM inh-2: confirmation of inhibitors of human Bloom syndrome helicase BLM; shares compounds with BLM inh-1; Potency, µM, inactives show max response, negative = inhibition, hits mostly inhibitors; 40% of 220 active; BLM DNA unwinding, fluorescence quenching, biochemical;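 further: strand separation dequenches TAMRA so unwinding raises red fluorescence; series mostly up to about 69 µM; nearly all actives have a fitted effect of over 45% in size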
RECQ1 inh conf: confirmation of human RECQ1 helicase inhibitors; shares compounds with RECQ1 inh-1; RECQ1 helicase DNA unwinding, fluorescence; Potency, µM (top dose mostly 229 µM), for the others: top-dose activity change, negative = inhibition, actives largely listed as inhibitors; 28% of 610 active; AID 2708; further: nearly all actives have a fitted effect of over 45% in size
RECQ1 ADP FP: displaces ADP in a fluorescence polarization counter-screen for RECQ1 hits. shares compounds with RECQ1 inh-1. 27% of 530 active. ADP fluorescence polarization displacement counterscreen. AID 2711. Potency, µM (series often up to 228 µM), without a hit: at the highest dose activity change, negative = inhibition, actives largely listed as inhibitors; further: nearly all actives have a fitted effect of over 45% in size
RECQ1 inh-2: RECQ1 helicase inhibition confirmed, round 2; shares compounds with RECQ1 inh-1; recombinant RECQ1 DNA unwinding, red fluorescence; Potency, µM (doses to about 119 µM), without a hit: top-dose activity, negative = inhibition, usual class: inhibitors; 15% of 1,100 active; AID 504841; further: nearly all actives have a fitted effect of over 50% in size
* = called active by the depositor; i = inactive; u = inconclusive; x = no result given; ! = not active in a repeat; [ ] = another dose, or the depositor's remark. Only a selection was taken, and hits are over-represented in it overall. Unless noted, the call rests on the fitted dose curve; in most records, active means well fitted curve in the direction sought with a large enough effect; inconclusive means small, poorly fitted or top-dose-only effect, or another doubt; inactive means no such curve, though single readings can be large; an effect the other way counts as inactive or inconclusive. Unless noted, on the % scale 0 is the no-effect control and ±100 the full control effect; potency means the concentration at half of the fitted maximal effect.

SMILES	RECQ1 inh-1	APE1 inh-1	JMJD2E inh	BLM inh-1	L3MBTL1 block	DNA dye displace	EndoIV counter	APE1 inh-2	APE1 FP inh	RECQ1 inh conf	RECQ1 ADP FP	others
C[C@@]1(C(=O)O)NCCc2cc(O)c(O)cc21	2.51µM*	1.78µM*	u	8.91µM*	x	-12.4%[57.1 µM]	161.3%[57.1 µM]	-1.7%	20.2%[57.1 µM]	-57.7%	u
O=C(Cn1cnc2sc(-c3ccccc3)cc2c1=O)NCc1ccco1	20µM*	31.6µM*	u	17.8µM*	u	11.4%	-11.1%	8.91µM*	u	39.8µM*	-22.3%[91.9 µM]	BLM inh-2=u
O=c1oc2c(O)c(O)cc3c(=O)oc4c(O)c(O)cc1c4c23	0.562µM*	0.0447µM*!	2.51µM*	2µM*	u	0.0891µM*	u	0.0141µM*	28.2µM*	u	4.47µM*
O=C(CSc1nc(-c2ccc(F)cc2)nc2c1Cc1ccccc1O2)Nc1ccc(C(=O)O)cc1	u	u	u	8.91µM*	5.01µM*	3.16µM*	u	4.47µM*	-38.1%	x	x	BLM inh-2=28.9µM*
Cc1ccc(-c2noc(CCC(=O)Nc3cccc(C#N)c3)n2)cc1	4.2%	-4.9%	3.9%	-9.7%	10.9%	x	x	x	x	x	x
CCOC(=O)CC(=O)CSc1nc(CC)c(C)cc1C#N	8.2%	7.0%	i	1.0%	-7.9%	x	x	-28.2%	x	x	x
COc1cccc(-c2nnc(SC(C(=O)c3c[nH]c4ccccc34)c3ccccc3)n2C)c1 (centres undefined)	-7.4%	-5.9%	5.9%	-4.1%	0.0%	x	x	x	x	2.1%	14.6%
COc1cc(CNc2ccc(N3CCOCC3)cc2)cc(Br)c1OC	-5.5%	3.2%	-12.4%	-5.1%	-14.6%[11.4 µM]	x	x	x	x	x	x
O=C(O)c1ccc(COc2ccc3c4c(c(=O)oc3c2)CCC4)o1	i	u	-7.4%	-12.4%	u	-16.9%	4.7%	12.6µM*	u	x	x
CCN(CC(=O)Nc1ccc(C)c(F)c1)CC(=O)NC(C)C	-4.5%	0.5%	-4.3%	-2.5%	5.6%	x	x	x	x	x	x
O=C1SC(SCc2ccccc2)=N/C1=C\c1ccco1	u	u	-9.6%	-5.2%	x	u	-10.4%	u	4.8%	x	x	RECQ1 inh-2=u
C=Cc1c(C)/c2[n-]/c1=C\c1[n-]c(c(CC)c1C)/C=c1\[n-]c3c(c1C)C(=O)C(C(=O)[O-])C=3c1[n-]c(c(C)c1CCC(=O)[O-])\C=2.[Cu].[Na+].[Na+] (centres undefined)	1.12µM*	x	7.94µM*	11.2µM*	x	x	15.8µM*	2.82µM*	x	2.82µM*	44.7µM*
CCCSC1=N/C(=C\C=C\c2ccco2)C(=O)S1	7.94µM*	3.98µM*	8.91µM*	20µM*	5.62µM*	-3.1%	17.7%	u	u	31.6µM*	12.6µM*	RECQ1 inh-2=u
O=C1/C(=C/c2ccc(O)c(O)c2)Oc2cc(O)ccc21	u	u	15.8µM*	-14.8%	x	-4.7%	176.6%	u	26.6%	x	x	RECQ1 inh-2=56.2µM*
c1ccc2c(c1)ccc1ccccc12	12.1%	25.6%	x	x	4.7%	x	x	x	x	x	x
Brc1cc2c(cc1Br)OCCOCCOCCOCCO2	-2.0%	3.6%	8.2%	-3.0%	8.6%	x	x	x	x	x	x
CCOc1ccc(C(=O)OCC(=O)Nc2nc(OC)cc(OC)n2)cc1OCC	i	1.5%	3.5%	2.0%	x	x	x	x	x	x	x
CCn1c(SCC(=O)c2ccc(O)c(O)c2)nnc1-c1ccccc1OC	14.1µM*	u	22.4µM*	-5.0%	u	3.9%	90.2%	u	2.2%	x	x	RECQ1 inh-2=2µM*
CC1=[N+](C)c2ccc3ccccc3c2C1(C)C	3.55µM*	14.1µM*	u	-8.9%	-13.6%	0.9%	u	u	58.2%	7.94µM*	2.82µM*	RECQ1 inh-2=22.4µM*
CC(=O)NC(CC(=O)OCC(=O)c1cc(C)ccc1C)c1ccccc1 (centres undefined)	x	21.4%	x	x	-1.3%	x	x	x	x	x	x
O=c1cc(-c2ccc(O)cc2)oc2cc(O)c(C3OC(CO)C(O)C(O)C3O)c(O)c12 (centres undefined)	u	7.08µM*	u	-15.6%	15.8µM*	-10.2%	-1.2%	12.6µM*	2.1%	x	x	RECQ1 inh-2=50.1µM*
Cc1cc(C)cc(OCC(=O)Nc2nonc2NC(=O)COc2cc(C)cc(C)c2)c1	u	4.0%	-2.4%	-3.9%	-3.5%	x	x	x	x	x	x	RECQ1 inh-2=-0.9%

Screening results: PubChem BioAssay, National Center for Advancing Translational Sciences (NCATS)
